# Laboratory results taken from PubChem BioAssay (NCI).
# About 83,000 compounds went through this panel and 20% of them were active in at least one assay; those are over-represented in the sample as a whole.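 Each cell line was grown in a 96-well plate and treated with one concentration of compound for 48 hours. Values below 10 were considered active.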 Active and inactive are the calls of the source.
# System: T-47D breast
# Test: NCI-60 one-dose screen, 48 h (100 = growth as untreated, 0 = no growth, -100 = all killed)
# Details: 10 µM
# Procedure: Growth inhibition of the T-47D human tumor cell line is measured as a screen for anti-cancer activity. Cells are grown in 96 well plates and exposed to the test compound for 48 hours. Compounds are tested at a single concentration, which is 10^-5 M for most compounds. The reported endpoint is percent growth (GI% or GIPRCNT), where numbers from 0 - 100% represent growth inhibition, and numbers from -100% - 0 represent cell death. For example, a value of 40 represents 60% growth inhibition. A value of 0 means no net growth occurred over the course of the experiment. A value of -40 indicates 40% of cells at the beginning of the experiment died by the end of the experiment. A value of -100 means all cells are dead at the end of the experiment.
# NCI-60 Human Tumor Cell Lines Screen was performed using the standard one-dose NCI protocol, which is described in more detail at https://dtp.cancer.gov/discovery_development/nci-60/default.htm.
# Compounds with GIPRCNT values below 10 were considered active. Activity score was based on GIPRCNT using the following formula: […]
# Score is 0 for GIPRCNT values of 100 or above, 50 for GIPRCNT values of 0, and 100 for GIPRCNT values of -100.
row,Structure (SMILES),growth
1,Cc1ccc(S(=O)(=O)N2CCN(S(=O)(=O)c3oc(-c4ccccc4)nc3C#N)CC2)cc1,60.8% (inactive)
2,COc1cc2oc(-c3cccc(C(=O)Nc4ccc(Cl)cc4)c3)cc(=O)c2c(OCCNC(=O)[C@@H](N)CO)c1OC,31.3% (inactive)
3,O=C(c1ccc(Cl)cc1)C(c1c[nH]c2ccccc12)c1c[nH]c2ccccc12,-30.6% (active)
4,Cn1cc(-c2cc3nc(-c4c[nH]c5ccccc45)cc(N)n3n2)c2cc(Cl)ccc21,-85.5% (active)
5,Cc1cc(N=C2NC(=O)/C(=C/c3cc(C(C)(C)C)c(O)c(C(C)(C)C)c3)S2)n[nH]1,3.32% (active)
6,Cc1cc(N=C2NC(=O)S/C2=C\c2ccc(F)cc2)n[nH]1,18.1% (inactive)
7,COC(=O)CNC(=O)COc1c(OC)c(OC)cc2oc(-c3cccc(C(=O)Nc4ccc(Cl)cc4)c3)cc(=O)c12,37.9% (inactive)
8,COc1ccccc1-n1cc(C#N)c(N)c1C(=O)c1ccc(Cl)cc1Cl,28.5% (inactive)
9,COc1ccc(OC)c(-n2cc(C#N)c(N)c2C(=O)c2ccc(Cl)cc2Cl)c1,42.6% (inactive)
10,O=C(Nc1ccc(OCC(=O)c2ccc(Cl)cc2)cc1)Nc1ccc(Cl)c(C(F)(F)F)c1,6.1% (active)
11,O=C(Nc1ccc(Oc2ncnc3scc(Nc4n[nH]c(=S)s4)c23)cc1)C1(C(=O)Nc2cccc(C(F)(F)F)c2)CC1,86.7% (inactive)
12,Cc1ccc(-c2nc(C#N)c(S(=O)(=O)N3CCN(S(C)(=O)=O)CC3)o2)cc1,-52.4% (active)
13,C#C[C@]1(O)CC[C@H]2[C@@H]3CC=C4c5sc(Nc6ccc(C(F)(F)F)cn6)nc5CC[C@]4(C)[C@H]3CC[C@@]21C,8.97% (active)
14,Fc1ccc(-c2csc(Nc3cccc(Nc4nc(-c5ccc(F)cc5)cs4)c3)n2)cc1,7.43% (active)
15,COc1ccc(C2OC[C@@]3(C)C4CC[C@]5(C)C(CC=C6C7CC(C)(C)CC[C@]7(C(=O)O)CC[C@]65C)[C@@]4(C)C[C@@H](O)[C@@H]3O2)cc1 (stereo not given in full),88.5% (inactive)
16,Cn1cc(-c2nnc(N)nc2-c2c[nH]c3ccccc23)c2cc(Br)cnc21,29.4% (inactive)
17,CC(C)(C)c1cc(/C=C2\S/C(=N/c3ncn[nH]3)NC2=O)cc(C(C)(C)C)c1O,10.3% (inactive)
18,CCOC(=O)C1=C(N)N(c2ccc(C)cc2)C2=C(C(=O)CC(C)(C)C2)C1c1ccccc1Br (stereo not given),69.6% (inactive)
19,O=C1NC2C=CC=CC2/C1=C1/SC(=S)N(C2CC(=O)N(c3ccc(Br)cc3)C2=O)C1=O (stereo not given),82.9% (inactive)
20,COc1cc(-c2nc3ccc(C)cc3[nH]2)ccc1OCc1nnc(-c2ccccc2Br)o1,28% (inactive)

row,Structure (SMILES),growth
1,COc1cc(Nc2nc(O)c(/C=C3\C=Nc4ccccc43)s2)cc(OC)c1OC,2.48% (active)
2,CC1(C)CC[C@]2(C(=O)O)CC[C@]3(C)C(=CCC4[C@@]5(C)C[C@@H](O)[C@@H]6OC(c7cccc(F)c7)OC[C@@]6(C)C5CC[C@]43C)C2C1 (stereo not given in full),38.9% (inactive)
3,C#C[C@]1(O)CC[C@H]2[C@@H]3CC=C4c5sc(Nc6cc(C)cc(C)n6)nc5CC[C@]4(C)[C@H]3CC[C@@]21C,-35.6% (active)
4,Cc1ccc(COc2ccc(NC(=O)Nc3ccc(Cl)c(C(F)(F)F)c3)cc2)cc1,33.7% (inactive)
5,CCn1c(SCC(=O)Nc2ccc(-c3nc4ccccc4[nH]3)cc2)nc2ccccc2c1=O,-58.2% (active)
6,COc1cc(C2CC(c3ccccc3)=Nc3c(N)nc(N)nc3N2)ccc1Oc1nc(NCCO)nc(N2CCOCC2)n1 (stereo not given),90% (inactive)
7,O=C(CC(=O)Nc1ccc(Oc2ncnc3scc(Nc4n[nH]c(=S)s4)c23)cc1)Nc1ccc(Br)cc1,86.3% (inactive)
8,Cn1cc(-c2nc(N)nnc2-c2c[nH]c3ccccc23)c2cc(Br)cnc21,65.2% (inactive)
9,CCOC(=O)c1ccc(NC(=O)CSC(CC(=O)c2sc(Nc3ccccn3)nc2C)c2ccccc2F)cc1 (stereo not given),13.1% (inactive)
10,COc1ccc(Cn2cc(C#N)c(N)c2C(C)=O)c(OC)c1,106% (inactive)
11,O=C1S/C(=C\c2ccc([N+](=O)[O-])cc2)C(=O)N1CCN1CCCCC1,95.6% (inactive)
12,C#C[C@]1(O)CC[C@H]2[C@@H]3CC=C4c5sc(Nc6ccc(N(C)C)cc6)nc5CC[C@]4(C)[C@H]3CC[C@@]21C,28.6% (inactive)
13,COc1ccc(-n2c(SCC(=O)NNS(=O)(=O)c3ccccc3)nc3ccc(Cl)cc3c2=O)cc1,94.8% (inactive)
14,CC1(C)CC(=O)C2=C(C1)N(Cc1ccc(C(=O)O)cc1)C1=C(C(=O)CC(C)(C)C1)C2c1ccc(Cl)cc1,91.9% (inactive)
15,Cc1ccc2c(c1)C(=O)/C(=C/c1ccc([N+](=O)[O-])cc1)S2,86.3% (inactive)
16,COc1ccc(C2c3sc4ccc(C)cc4c3Oc3nc(N)nc(N)c32)cc1 (stereo not given),61.3% (inactive)
17,COc1cccc(C(=O)CSc2nc(-c3ccc(OCc4ccccc4)c(OC)c3)c(C#N)c(=O)[nH]2)c1,90.7% (inactive)
18,O=C(Nc1ccc(OCc2ccc(F)cc2)cc1)Nc1ccc(Cl)c(C(F)(F)F)c1,6.12% (active)
19,CCOc1ccc(/C=N/NC(=O)Cn2nc(Cc3ccc(OC)cc3)c3onc(C)c3c2=O)cc1,16.3% (inactive)
20,O=C(Nc1ccc(OCc2ccc(Cl)cc2)cc1)Nc1ccc(Cl)c(C(F)(F)F)c1,3.95% (active)
